Compound activity as filed in PubChem BioAssay.
PfHsp40 rescue = restores yeast growth despite PfHsp40 toxicity | S. cerevisiae expressing PfHsp40, growth rescue, ATP luminescence | growth rescue, % at 12.5 µM | 340,000 tested, 0.68% active | AID 504582; in the data active = growth rescue above about 28%, passing the limit was not always enough;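 also: yeast W303a lacking pdr1 and pdr3 grown in galactose medium; growth measured after three days at 30 °C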
GDH-TPI counter-1 = inhibits GDH-TPI coupling enzymes, artifact for Mtb FBA screen. GDH-TPI coupled enzyme counterscreen, NADH absorbance. inhibition, % at 4.8 µM. 360,000 tested, 1.2% active. AID 588335; in the data active = inhibition above about 30%;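 also: 0% = DMSO wells and 100% = wells lacking the enzyme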
Mtb FBA inh = inhibits M. tuberculosis FBA enzyme; inhibition, % at 1 µM; 360,000 tested, 2.3% active; AID 588726; purified M. tuberculosis FBA, fluorescence read-out;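 also: 0% = vehicle and 100% = reference inhibitor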
Target sequence (P9WQA3 whole entry, looked up): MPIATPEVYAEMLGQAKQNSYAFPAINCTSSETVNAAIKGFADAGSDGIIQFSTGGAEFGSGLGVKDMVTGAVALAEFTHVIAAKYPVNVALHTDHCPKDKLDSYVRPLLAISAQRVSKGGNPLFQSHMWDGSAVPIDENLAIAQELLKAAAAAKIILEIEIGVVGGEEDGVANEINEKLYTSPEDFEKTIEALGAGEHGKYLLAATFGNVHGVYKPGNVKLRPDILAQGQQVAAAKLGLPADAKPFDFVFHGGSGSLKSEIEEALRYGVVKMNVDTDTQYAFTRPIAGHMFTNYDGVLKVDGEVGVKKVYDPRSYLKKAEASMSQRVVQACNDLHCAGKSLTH
PrP 5UTR inh = suppresses PrP 5' UTR mRNA reporter expression; 340,000 tested, 0.35% active; inhibition, % (concentration not given with the values); cell-based PrP 5' UTR mRNA reporter, plate reader; in the data active = inhibition above about 52%; also: 0 = median of the neutral control wells
BJeLR viability = kills HRASV12-expressing BJeLR cells; BJeLR (HRASV12) viability, CellTiter-Glo ATP luminescence, 48 h; inhibition, % (concentration not given with the values); 300,000 tested, 0.17% active; AID 1554; in the data active = inhibition above about 50%
PrPC surface inh = cell surface PrPC inhibition, primary TR-FRET screen. AID 720596. TR-FRET read-out. 370,000 tested, 0.43% active. inhibition, % at 13.8 µM; in the data active = inhibition above about 24%; also: 0% = median of the test wells and 100% = reference compound wells
Mtb FBA confirm = Mtb FBA inhibition, confirmed; shares compounds with Mtb FBA inh; inhibition, % at 1 µM; purified M. tuberculosis FBA, fluorescence read-out; AID 651616; 5,600 tested, 78% active;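 also: 0% = vehicle wells and 100% = reference inhibitor wells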
GDH-TPI counter-2 = counter-screen for M. tuberculosis FBA inhibitors: GDH-TPI coupled enzyme inhibition | inhibition, % at 1 µM | shares compounds with Mtb FBA inh | AID 652141 | 5,600 tested, 81% active | GDH-TPI coupled enzyme counterscreen, fluorescence; in the data active = inhibition above about 10%
GDH-TPI dose = inhibits GDH-TPI coupling enzymes in dose response | shares compounds with Mtb FBA inh | GDH-TPI coupled enzyme assay, fluorescence, artifact counterscreen | IC50, µM | 170 tested, 79% active | AID 652145; call rule not given here
The depositor's hits bear a star. Compounds with a hit are over-represented: about 4.5% of the library has one in this group of screens. Rule as the data show it, unless noted: active = inhibition above about 27%; inactive = the rest.

For O=C(NCCC1=CCCCC1)c1c(O)nc2ccccn2c1=O the results were PfHsp40 rescue 0.4, GDH-TPI counter-1 7.0, Mtb FBA inh 1.6, PrP 5UTR inh -22.6, BJeLR viability 5.0 and PrPC surface inh 2.0.
`CCC(NC(=O)OC(C)(C)C)C(=O)Oc1ccc2c3c(c(=O)oc2c1)CCC3` (stereo not given) gave PfHsp40 rescue 0.4, GDH-TPI counter-1 5.7, PrP 5UTR inh -11.8, BJeLR viability -8.1 and PrPC surface inh -6.2.
`Cc1ccc[n+](-c2[nH]c(=O)sc2/C=N/NC(=O)c2ccccc2[O-])c1` gave PfHsp40 rescue 0.3, GDH-TPI counter-1 10.8, Mtb FBA inh -2.5, PrP 5UTR inh -13.6, BJeLR viability -3.8 and PrPC surface inh -17.9.
For COc1ccc(N2CCN(c3nc4c(C)cccn4c(=O)c3/C=C(\C#N)C(N)=O)CC2)cc1 the results were PfHsp40 rescue 0.4, GDH-TPI counter-1 6.6, Mtb FBA inh 32.4*, PrP 5UTR inh -1.4, BJeLR viability -5.0, PrPC surface inh -25.1, Mtb FBA confirm 7.7 and GDH-TPI counter-2 3.5.
C=CCN(Cc1ccc(OC)cc1OC)C(C#Cc1ccccc1)c1ccccc1 (stereo not given) was read as PrPC surface inh -5.9.
Screening C[C@H]1[C@@H](OC(=O)NCc2ccc(C(F)(F)F)cc2)CC[C@@]23CCCN2C(=O)CCC[C@@H]13 returned PrPC surface inh 8.2.
Screening CCOC(=O)c1[nH]c2ccc(F)cc2c1NC(=O)c1ccccc1C(=O)O returned PfHsp40 rescue 0.4, GDH-TPI counter-1 -2.1, Mtb FBA inh 58.5*, PrP 5UTR inh -22.8, BJeLR viability -5.9, PrPC surface inh -1.4, Mtb FBA confirm 5.0 and GDH-TPI counter-2 -0.4.
For Cc1cc(NCc2ccccc2)n2ncc(-c3ccccc3)c2n1 the results were PfHsp40 rescue 1.7, GDH-TPI counter-1 13.3, Mtb FBA inh 28.1*, PrP 5UTR inh -87.4, BJeLR viability -8.4, PrPC surface inh 7.1, Mtb FBA confirm 123.3* and GDH-TPI counter-2 123.3*.
For CC(C)(c1ccc(O)cc1)c1ccc(O)c(C(=O)O)c1 the results were GDH-TPI counter-1 0.0, Mtb FBA inh 61.2*, PrPC surface inh 7.7, Mtb FBA confirm 59.6* and GDH-TPI counter-2 51.9*.
Screening COc1ccc(NC(=O)CN(C)C(=O)c2cc(-c3ccc(OC)cc3)nc3ccccc23)cc1 returned PfHsp40 rescue -1.0, GDH-TPI counter-1 19.2, Mtb FBA inh 34.8*, PrP 5UTR inh -30.2, BJeLR viability -5.3, PrPC surface inh 3.3, Mtb FBA confirm 48.5* and GDH-TPI counter-2 36.5*.
CC(C)(N[C@@H](Cc1c[nH]c2ccccc12)C(=O)NCCCc1ccccc1)C(=O)NCc1ccccc1 was read as PrPC surface inh 2.6.
CCCc1cc(=O)n2[nH]c(C)c(-c3ccccc3)c2n1 was read as PfHsp40 rescue 1.5, GDH-TPI counter-1 -0.5, Mtb FBA inh 27.2*, PrP 5UTR inh 12.8, BJeLR viability 0.2, PrPC surface inh 2.9, Mtb FBA confirm 2.1 and GDH-TPI counter-2 -2.2.
Cc1ccc(F)cc1CNC(=O)c1cc(COc2ccc3ncccc3c2)on1 was read as PfHsp40 rescue 2.6, GDH-TPI counter-1 -2.5, Mtb FBA inh -1.1, PrP 5UTR inh -32.7, BJeLR viability 29.1 and PrPC surface inh 13.9.
For CN1CCN(C(=O)c2ccc(-c3cccs3)s2)CC1 the results were PfHsp40 rescue -0.5, GDH-TPI counter-1 13.3, Mtb FBA inh 49.6*, PrP 5UTR inh -77.9, BJeLR viability -4.5, PrPC surface inh -14.7, Mtb FBA confirm 23.4 and GDH-TPI counter-2 18.4*.
Screening O=C(Nc1ccccn1)c1ccc(C(=O)c2ccccc2)cc1 returned PfHsp40 rescue -0.5, GDH-TPI counter-1 7.6, Mtb FBA inh -2.3, PrP 5UTR inh -118.5, BJeLR viability 0.3 and PrPC surface inh 14.0.
O=c1[nH]c(=O)n(Cc2ccc(F)cc2)c(O)c1C=NCCCn1ccnc1 was read as PfHsp40 rescue 0.5, GDH-TPI counter-1 -5.7, Mtb FBA inh 4.8, PrP 5UTR inh -14.6, BJeLR viability -2.7 and PrPC surface inh 0.0.
COc1ccc(-c2ccc(/C=N/N3C(=O)C4C5C=CC(C6CC56)C4C3=O)o2)c([N+](=O)[O-])c1 (stereo not given) was read as PfHsp40 rescue -0.2, GDH-TPI counter-1 15.4, Mtb FBA inh 0.8, PrP 5UTR inh -31.8, BJeLR viability -5.5 and PrPC surface inh -3.7.
For Cc1cccc(C)c1NC(=O)C(c1ccnc2ccccc12)n1c(=O)c(-c2ccco2)nc2ccccc21 (stereo not given) the results were PrPC surface inh 10.4.
`O=C(Nc1cccc(-c2nc3cccnc3s2)c1)c1ccco1` gave PfHsp40 rescue 11.0, GDH-TPI counter-1 5.6, Mtb FBA inh 1.4, PrP 5UTR inh -75.4, BJeLR viability 13.0 and PrPC surface inh -6.4.
Screening Cc1cc(C)c2cc(C#N)c(N3CCCC3)nc2c1 returned PfHsp40 rescue -0.4, GDH-TPI counter-1 0.8, Mtb FBA inh 36.3*, PrP 5UTR inh 2.7, PrPC surface inh -3.9, Mtb FBA confirm 1.6 and GDH-TPI counter-2 1.6.
`CCOC(=O)Nc1ccc2c(CN(C)Cc3ccc(F)cc3)cc(=O)oc2c1` gave PfHsp40 rescue -0.5, GDH-TPI counter-1 -4.7, Mtb FBA inh 13.6, PrP 5UTR inh -11.4, BJeLR viability 2.0 and PrPC surface inh -5.9.
`COc1ccc(NC(=O)N(C)C[C@@H]2Oc3cc(C#CCN(C)C)ccc3S(=O)(=O)N([C@H](C)CO)C[C@H]2C)cc1` gave GDH-TPI counter-1 2.1, Mtb FBA inh 2.4 and PrPC surface inh -3.3.
O=C(NC1CCCCC1)c1ccc2[nH]c(=O)c(=O)[nH]c2c1 was read as PfHsp40 rescue -1.4, GDH-TPI counter-1 10.9, Mtb FBA inh 41.1*, PrP 5UTR inh 0.4, BJeLR viability -3.1, PrPC surface inh -6.3, Mtb FBA confirm 15.2, GDH-TPI counter-2 8.0 and GDH-TPI dose 4.28*.
`Cc1cc(OC(C(=O)O)c2ccccc2)c2c(C)c(Cc3ccccc3)c(=O)oc2c1` (stereo not given) gave PfHsp40 rescue 1.1, GDH-TPI counter-1 23.2, Mtb FBA inh 45.8*, PrP 5UTR inh -22.3, BJeLR viability 6.5, PrPC surface inh 9.9, Mtb FBA confirm 1.0 and GDH-TPI counter-2 -1.3.
